# Source: PubChem BioAssay (NCI)
# About 79,000 compounds went through this panel and 15% of them were active in at least one assay; those are over-represented in the sample as a whole. A number with no mark means an inactive call. Activity calls are given as the source filed them. No stated cut-off is given here; in the data, active means growth inhibition above about 70%; inactive means the rest.
# Experiments:
# [1] = NCI Yeast Anticancer Drug Screen. Data for the rad52 strain (AID 147);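 further: 0% = growth of vehicle-treated control cultures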; conditions: S. cerevisiae rad52 mutant growth inhibition, hits give high values
# Outline: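 Here a repair-compromised yeast strain receives each compound; its growth is then quantified and normalised to vehicle-only controls.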
# [2] = NCI Yeast Anticancer Drug Screen. Data for the wt1 strain (AID 149);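 further: 0% = growth of vehicle-treated wt1 cultures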; conditions: S. cerevisiae wt1 strain (SPY 50644) growth inhibition, hits give high values
# Outline: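 Yeast wt1 strain exposed to compounds; growth inhibition measured relative to vehicle-treated controls.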
# [3] = NCI Yeast Anticancer Drug Screen. Data for the rad50EPP+ strain (AID 151);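 further: 0% = growth of vehicle-treated control cultures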; conditions: S. cerevisiae rad50 mutant strain, hits give high values
# Outline: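 Read-out is yeast growth inhibition relative to vehicle; cells used were the rad50EPP+ strain.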
# [4] = NCI Yeast Anticancer Drug Screen. Data for the rad50 strain (AID 155);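 further: 0% = growth of vehicle-only cultures of the same strain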; conditions: S. cerevisiae rad50 strain growth inhibition, hits give high values
# Outline: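 Yeast carrying a defined DNA repair defect were exposed to test compounds, and growth was compared with vehicle-treated controls to give percent inhibition.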
# [5] = NCI Yeast Anticancer Drug Screen. Data for the mec2-1 strain (AID 157); conditions: S. cerevisiae mec2-1 strain, hits give high values
# Outline: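 Using mec2-1 yeast: add compound, measure growth, express inhibition versus vehicle-treated cultures.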
# [6] = NCI Yeast Anticancer Drug Screen. Data for the rad14 strain (AID 159);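 further: 0% = growth of vehicle-treated control cultures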; conditions: S. cerevisiae rad14 strain growth inhibition, hits give high values
# Outline: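 Yeast cells carrying a defined DNA-repair defect were exposed to compounds, and growth inhibition was calculated relative to vehicle-treated control cultures.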
# [7] = NCI Yeast Anticancer Drug Screen. Data for the sgs1 mgt1 strain (AID 161);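 further: 0% = growth of cultures given vehicle only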; conditions: S. cerevisiae sgs1 mgt1 strain, hits give high values
# Outline: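 Compounds are added to genetically altered yeast, and growth is compared with cultures given vehicle alone to give percent inhibition.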
# [8] = NCI Yeast Anticancer Drug Screen. Data for the CLN2oe strain (AID 163);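 further: 0% = growth of vehicle-only control cultures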; conditions: S. cerevisiae CLN2oe strain, hits give high values
# Outline: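 Whole-cell yeast growth assay. A strain engineered for altered cell-cycle control received compound, and inhibition relative to vehicle-treated cultures was recorded.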
# [9] = NCI Yeast Anticancer Drug Screen. Data for the cln2 rad14 strain (AID 165);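 further: 0% = growth equal to vehicle treated cultures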; conditions: S. cerevisiae cln2 rad14 strain, hits give high values
# Outline: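 Yeast strain cln2 rad14, bearing defects in cell cycle control and DNA repair, serves as the test system; values reflect growth inhibition compared with vehicle.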
# [10] = NCI Yeast Anticancer Drug Screen. Data for the bub3 strain (AID 167); conditions: S. cerevisiae bub3 mutant strain, hits give high values
# Outline: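 Compounds were applied to a genetically altered yeast strain carrying a cell-cycle control defect. Growth inhibition was scored against vehicle-treated controls.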
# [11] = NCI Yeast Anticancer Drug Screen. Data for the wt2 strain (AID 169);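 further: 0% = growth of vehicle-treated yeast cultures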; conditions: S. cerevisiae wt2 strain growth inhibition, hits give high values
# Outline: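 Treated yeast vs. vehicle-treated yeast: growth inhibition determined.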
# [12] = NCI Yeast Anticancer Drug Screen. Data for the mlh1 strain (AID 171);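 further: 0% = growth of vehicle-treated control cultures of the same strain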; conditions: S. cerevisiae mlh1 strain growth inhibition, hits give high values
# Outline: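 A yeast strain with a defined genetic lesion serves as the test organism. Cultures receive compound or vehicle, and growth is measured.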
# [13] = NCI Yeast Anticancer Drug Screen. Data for the sgs1 strain (AID 173);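 further: 0% = growth of vehicle-only control cultures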; conditions: S. cerevisiae sgs1 mutant, hits give high values
# Outline: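 A genetically defined yeast mutant is incubated with the test compound, and its growth is compared to that of the same strain given vehicle.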
# [14] = NCI Yeast Anticancer Drug Screen. Data for the mlh1 rad18 strain (AID 175); conditions: S. cerevisiae mlh1 rad18 strain growth inhibition, hits give high values
# Outline: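 Steps: expose repair-defective yeast to compound; measure growth; express inhibition against vehicle-treated controls.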
# [15] = NCI Yeast Anticancer Drug Screen. Data for the rad18 strain (AID 177); conditions: S. cerevisiae rad18 mutant growth inhibition, hits give high values
# Outline: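 Measured value is growth inhibition of a yeast strain bearing a DNA repair alteration, referenced to vehicle-treated cells.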
# [16] = at 5.0 µM (retest, dose inferred, filed as 0.5)
# [17] = at 50.0 µM (retest, dose inferred, filed as 5.0)
smiles,measurement,setting,value
N#CC(=C1C=CC(=NO)C=C1)c1ccccc1,growth inhibition,[1]; at 1.2 µM,6%
same,growth inhibition,[1]; at 3.7 µM,24%
same,growth inhibition,[1]; at 11.0 µM,98% (active)
same,growth inhibition,[1]; at 33.0 µM,99% (active)
same,growth inhibition,[1]; at 100.0 µM,99% (active)
same,growth inhibition,[2]; at 1.2 µM,3%
same,growth inhibition,[2]; at 3.7 µM,13%
same,growth inhibition,[2]; at 11.0 µM,99% (active)
same,growth inhibition,[2]; at 33.0 µM,99% (active)
same,growth inhibition,[2]; at 100.0 µM,99% (active)
same,growth inhibition,[3]; at 1.2 µM,24%
same,growth inhibition,[3]; at 3.7 µM,64%
same,growth inhibition,[3]; at 11.0 µM,96% (active)
same,growth inhibition,[3]; at 33.0 µM,99% (active)
same,growth inhibition,[3]; at 100.0 µM,98% (active)
same,growth inhibition,[4]; at 1.2 µM,4%
same,growth inhibition,[4]; at 3.7 µM,26%
same,growth inhibition,[4]; [16],30%
same,growth inhibition,[4]; at 11.0 µM,98% (active)
same,growth inhibition,[4]; at 33.0 µM,99% (active)
same,growth inhibition,[4]; [17],99% (active)
same,growth inhibition,[4]; at 50.0 µM,99.3% (active)
same,growth inhibition,[4]; at 100.0 µM,99% (active)
same,growth inhibition,[5]; at 1.2 µM,-3%
same,growth inhibition,[5]; at 3.7 µM,14%
same,growth inhibition,[5]; [16],19%
same,growth inhibition,[5]; at 11.0 µM,99% (active)
same,growth inhibition,[5]; at 33.0 µM,99% (active)
same,growth inhibition,[5]; [17],99% (active)
same,growth inhibition,[5]; at 50.0 µM,99.5% (active)
same,growth inhibition,[5]; at 100.0 µM,99% (active)
same,growth inhibition,[6]; at 1.2 µM,5%
same,growth inhibition,[6]; at 3.7 µM,24%
same,growth inhibition,[6]; at 11.0 µM,98% (active)
same,growth inhibition,[6]; at 33.0 µM,99% (active)
same,growth inhibition,[6]; at 100.0 µM,99% (active)
same,growth inhibition,[7]; [16],35%
same,growth inhibition,[7]; [17],99% (active)
same,growth inhibition,[7]; at 50.0 µM,99.4% (active)
same,growth inhibition,[8]; at 1.2 µM,2%
same,growth inhibition,[8]; at 3.7 µM,10%
same,growth inhibition,[8]; at 11.0 µM,97% (active)
same,growth inhibition,[8]; at 33.0 µM,99% (active)
same,growth inhibition,[8]; at 100.0 µM,99% (active)
same,growth inhibition,[9]; [16],-1%
same,growth inhibition,[9]; [17],99% (active)
same,growth inhibition,[9]; at 50.0 µM,99.2% (active)
same,growth inhibition,[10]; at 1.2 µM,-21%
same,growth inhibition,[10]; at 3.7 µM,-19%
same,growth inhibition,[10]; [16],35%
same,growth inhibition,[10]; at 11.0 µM,94% (active)
same,growth inhibition,[10]; at 33.0 µM,97% (active)
same,growth inhibition,[10]; [17],99% (active)
same,growth inhibition,[10]; at 50.0 µM,99.3% (active)
same,growth inhibition,[10]; at 100.0 µM,99% (active)
same,growth inhibition,[11]; at 1.2 µM,4%
same,growth inhibition,[11]; at 3.7 µM,41%
same,growth inhibition,[11]; at 11.0 µM,99% (active)
same,growth inhibition,[11]; at 33.0 µM,99% (active)
same,growth inhibition,[11]; at 100.0 µM,99% (active)
same,growth inhibition,[12]; at 1.2 µM,3%
same,growth inhibition,[12]; at 3.7 µM,15%
same,growth inhibition,[12]; at 11.0 µM,99% (active)
same,growth inhibition,[12]; at 33.0 µM,99% (active)
same,growth inhibition,[12]; at 100.0 µM,99% (active)
same,growth inhibition,[13]; at 1.2 µM,9%
same,growth inhibition,[13]; at 3.7 µM,50%
same,growth inhibition,[13]; at 11.0 µM,99% (active)
same,growth inhibition,[13]; at 33.0 µM,99% (active)
same,growth inhibition,[13]; at 100.0 µM,99% (active)
same,growth inhibition,[14]; [16],64%
same,growth inhibition,[14]; [17],99% (active)
same,growth inhibition,[14]; at 50.0 µM,99.4% (active)
same,growth inhibition,[15]; at 1.2 µM,12%
same,growth inhibition,[15]; at 3.7 µM,43%
same,growth inhibition,[15]; at 11.0 µM,99% (active)
same,growth inhibition,[15]; at 33.0 µM,99% (active)
same,growth inhibition,[15]; at 100.0 µM,99% (active)
BrCc1ccccc1C(c1ccccc1)c1ccccc1,growth inhibition,[1]; at 1.2 µM,9%
same,growth inhibition,[1]; at 3.7 µM,79% (active)
same,growth inhibition,[1]; at 11.0 µM,96% (active)
same,growth inhibition,[1]; at 33.0 µM,96% (active)
same,growth inhibition,[1]; at 100.0 µM,94% (active)
same,growth inhibition,[2]; at 1.2 µM,-2%
same,growth inhibition,[2]; at 3.7 µM,34%
same,growth inhibition,[2]; at 11.0 µM,96% (active)
same,growth inhibition,[2]; at 33.0 µM,97% (active)
same,growth inhibition,[2]; at 100.0 µM,95% (active)
same,growth inhibition,[3]; at 1.2 µM,1%
same,growth inhibition,[3]; at 3.7 µM,6%
same,growth inhibition,[3]; at 11.0 µM,8%
same,growth inhibition,[3]; at 33.0 µM,9%
same,growth inhibition,[3]; at 100.0 µM,15%
same,growth inhibition,[4]; at 1.2 µM,8%
same,growth inhibition,[4]; at 3.7 µM,85% (active)
same,growth inhibition,[4]; [16],12%
same,growth inhibition,[4]; at 11.0 µM,97% (active)
same,growth inhibition,[4]; at 33.0 µM,96% (active)
same,growth inhibition,[4]; [17],96% (active)
same,growth inhibition,[4]; at 50.0 µM,98.1% (active)
same,growth inhibition,[4]; at 100.0 µM,93% (active)
same,growth inhibition,[5]; at 1.2 µM,4%
same,growth inhibition,[5]; at 3.7 µM,42%
same,growth inhibition,[5]; [16],21%
same,growth inhibition,[5]; at 11.0 µM,95% (active)
same,growth inhibition,[5]; at 33.0 µM,96% (active)
same,growth inhibition,[5]; [17],98% (active)
same,growth inhibition,[5]; at 50.0 µM,98.2% (active)
same,growth inhibition,[5]; at 100.0 µM,96% (active)
same,growth inhibition,[6]; at 1.2 µM,3%
same,growth inhibition,[6]; at 3.7 µM,64%
same,growth inhibition,[6]; at 11.0 µM,96% (active)
same,growth inhibition,[6]; at 33.0 µM,97% (active)
same,growth inhibition,[6]; at 100.0 µM,95% (active)
same,growth inhibition,[7]; [16],58%
same,growth inhibition,[7]; [17],98% (active)
same,growth inhibition,[7]; at 50.0 µM,97.9% (active)
same,growth inhibition,[8]; at 1.2 µM,8%
same,growth inhibition,[8]; at 3.7 µM,64%
same,growth inhibition,[8]; at 11.0 µM,97% (active)
same,growth inhibition,[8]; at 33.0 µM,97% (active)
same,growth inhibition,[8]; at 100.0 µM,96% (active)
same,growth inhibition,[9]; [16],49%
same,growth inhibition,[9]; [17],93% (active)
same,growth inhibition,[9]; at 50.0 µM,95.8% (active)
same,growth inhibition,[11]; at 1.2 µM,-1%
same,growth inhibition,[11]; at 3.7 µM,62%
same,growth inhibition,[11]; at 11.0 µM,97% (active)
same,growth inhibition,[11]; at 33.0 µM,96% (active)
same,growth inhibition,[11]; at 100.0 µM,95% (active)
same,growth inhibition,[12]; at 1.2 µM,10%
same,growth inhibition,[12]; at 3.7 µM,68%
same,growth inhibition,[12]; at 11.0 µM,97% (active)
same,growth inhibition,[12]; at 33.0 µM,97% (active)
same,growth inhibition,[12]; at 100.0 µM,96% (active)
same,growth inhibition,[13]; at 1.2 µM,9%
same,growth inhibition,[13]; at 3.7 µM,84% (active)
same,growth inhibition,[13]; at 11.0 µM,97% (active)
same,growth inhibition,[13]; at 33.0 µM,97% (active)
same,growth inhibition,[13]; at 100.0 µM,96% (active)
same,growth inhibition,[14]; [16],82% (active)
same,growth inhibition,[14]; [17],97% (active)
same,growth inhibition,[14]; at 50.0 µM,98.3% (active)
same,growth inhibition,[15]; at 1.2 µM,25%
same,growth inhibition,[15]; at 3.7 µM,89% (active)
same,growth inhibition,[15]; at 11.0 µM,96% (active)
same,growth inhibition,[15]; at 33.0 µM,97% (active)
same,growth inhibition,[15]; at 100.0 µM,96% (active)
